Our source for the activity (Tm shift, normalised) values is PubChem BioAssay AID651658 (Broad Institute, 2012).

About 5,100 (1.5%) of roughly 340,000 compounds were called active. The list comes from a sample in which actives are over-represented; it also holds similar structures and randomly drawn compounds. A number with no mark means an inactive call.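 How the source made its calls: active means mean Tm shift, scaled 0 neutral to 100 positive control, at about 1.3% or above, every replicate too (limit read from the data); inconclusive means no clear call, values can overlap the other calls; inactive means the rest.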

Fibroblast growth factor 22 (Homo sapiens), sequence (Q9HCT0 whole entry, looked up): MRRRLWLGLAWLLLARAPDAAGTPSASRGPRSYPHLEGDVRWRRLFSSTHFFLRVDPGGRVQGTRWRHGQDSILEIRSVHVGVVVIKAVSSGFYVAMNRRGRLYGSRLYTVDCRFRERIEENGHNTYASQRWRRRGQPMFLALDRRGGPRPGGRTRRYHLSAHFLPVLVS

This experiment has as its target Fibroblast growth factor 22 (Homo sapiens) (UniProt Q9HCT0). The experiment is described as follows: FGF22 ligand-induced thermal stabilization – biophysical, thermal shift, single point, FGF22 synaptogenesis inhibitor project, primary screen (AID 651658). The note with it: recombinant FGF22 thermal shift, SYPRO orange fluorescence; at 9.99 µM; active compounds read high; percent of sucrose octasulfate shift, DMSO zero.
As for `O=C(COC(=O)c1ccc(O)cc1O)c1ccc2c(c1)OCCO2`, the activity (Tm shift, normalised) is 0.444%.

On to `S=C(Cc1ccc(Cl)cc1)N1CCOCC1`, for which the activity (Tm shift, normalised) is 43.7% (active).

For the molecule `O=C(NCC[C@@H]1CC[C@@H](NC(=O)c2ccccc2F)[C@H](CO)O1)c1ccc2c(c1)OCO2`, the activity (Tm shift, normalised) is -0.277%.

`O=C(c1cccnc1)N1CC(=O)N2[C@H](C1)[C@H](c1ccc(-c3ccccc3F)cc1)[C@@H]2CO`: the activity (Tm shift, normalised) is 0.042%.

`CC(C)NC(=O)Nc1ccc2c(c1)C(=O)N(C)[C@H]1CC[C@H](CC(=O)NCc3ccc(F)cc3)O[C@H]1CO2`: the activity (Tm shift, normalised) was 0.053%.

`COc1ccc(NC(=O)Nc2ccc3c(c2)C(=O)N([C@H](C)CO)C[C@@H](C)[C@H](CN(C)CC2CCCCC2)OCCCC[C@@H](C)O3)cc1`: the activity (Tm shift, normalised) was -0.629%.

Turning to `COc1ccc(C2c3c(C)nn(-c4ccccc4)c3NC(=O)N2c2ccccc2)cc1` (stereo not drawn), the activity (Tm shift, normalised) is 42.9% (active).

In the case of `O=C1c2cccc3c([N+](=O)[O-])ccc(c23)C(=O)N1CC1CCCO1` (stereo not drawn), the activity (Tm shift, normalised) was 0.06%.

Regarding `C[C@H](CO)N1C[C@H](C)[C@H](CN(C)CC2CCCC2)Oc2ncc(-c3ccc(F)cc3)cc2C1=O`, the activity (Tm shift, normalised) was -0.41%.

Take `COc1cc2nc(CN(C)Cc3ccc(F)cc3)[nH]c(=O)c2cc1OC`: the activity (Tm shift, normalised) was -0.106%.

As for `COc1ccc(-n2nnnc2SCC(=O)c2ccc(OC)c(OC)c2)cc1`, the activity (Tm shift, normalised) is -0.381%.

Consider `COc1cc(C(=O)NCc2ccncc2)cc(Br)c1OCc1ccccc1`, for which the activity (Tm shift, normalised) was -0.2%.

With `COCC(=O)N1CC2(C1)CN(C(=O)COC)[C@@H](CO)c1c2c2ccc(OC)cc2n1C`, the activity (Tm shift, normalised) was -0.043%.

In the case of `CO[C@H]1CN(C)C(=O)c2cc(NC(=O)C3CCC3)ccc2OC[C@H](C)N(C)C[C@H]1C`, the activity (Tm shift, normalised) is -0.155%.

`O=C(CSc1nnc2ccccn12)c1ccccc1`: the activity (Tm shift, normalised) is -0.056%.

Consider `O=[N+]([O-])c1ccc(N2CCOCC2)cc1`, for which the activity (Tm shift, normalised) is -0.032%.

With `Cc1ccc(NS(=O)(=O)c2ccc(C(C)C)cc2)cc1S(=O)(=O)N1CCOCC1`, the activity (Tm shift, normalised) was -0.175%.

Turning to `CO[C@@H]1CN(C)C(=O)c2cc(NC(=O)c3ccccc3F)ccc2OC[C@H](C)N(C(C)=O)C[C@@H]1C`, the activity (Tm shift, normalised) is 0.052%.

`O=C(C[C@H]1C[C@H]2c3cc(NC(=O)Nc4ccc(F)cc4)ccc3O[C@H]2[C@H](CO)O1)NCC1CC1`: the activity (Tm shift, normalised) is 0.011%.

`COC(=O)c1cccc(N(CC(=O)NCC2CCCO2)C(=O)CCC(=O)Nc2cc(C)on2)c1` (stereo not drawn): the activity (Tm shift, normalised) was 43% (active).

As for `C[C@@H]1CN([C@H](C)CO)C(=O)c2cc(NC(=O)CCCCCC(=O)Nc3ccccc3N)ccc2O[C@H]1CN(C)Cc1ccncc1`, the activity (Tm shift, normalised) was -0.063%.

Turning to `O=C(Nc1cc(F)ccc1F)N[C@@H]1C=C[C@@H](CC(=O)N2CCc3ccccc3C2)O[C@@H]1CO`, the activity (Tm shift, normalised) is -0.137%.

For the molecule `O=C(Cc1ccccc1Cl)N1CCOCC1`, the activity (Tm shift, normalised) is -0.495%.

As to `CC(C)[C@@H]1COCn2nncc2CCCC(=O)N1`, the activity (Tm shift, normalised) is -0.193%.

For the molecule `COC(=O)Cc1c(-c2[nH]c3ccccc3c2CC(=O)OC)[nH]c2ccccc12`, the activity (Tm shift, normalised) was -0.112%.

In the case of `CCCNC(=O)C[C@@H]1C[C@H]2c3cc(NC(=O)Nc4ccccc4F)ccc3O[C@H]2[C@H](CO)O1`, the activity (Tm shift, normalised) was -0.607%.

Turning to `O=C(C[C@H]1C[C@H]2c3cc(NC(=O)CC4CC4)ccc3O[C@H]2[C@H](CO)O1)NCc1ccccc1`, the activity (Tm shift, normalised) was 0.206%.

As to `Cn1cnc(CCNC(=O)C[C@H]2CC[C@@H]3[C@H](COC[C@H](O)CN3C(=O)C3CC3)O2)c1`, the activity (Tm shift, normalised) is -0.297%.

With `Cc1ccc(NNC(=O)c2cccs2)cc1Cl`, the activity (Tm shift, normalised) was -0.036%.

`O=C(O)c1cccc(S(=O)(=O)Nc2ccc(O)cc2Sc2nc3ccccc3s2)c1`: the activity (Tm shift, normalised) was 15.9% (active).

With `O=C(Nc1ccccc1F)N1C[C@@H]2[C@H](c3ccccc31)[C@@H](CO)N2C(=O)Nc1ccccc1`, the activity (Tm shift, normalised) is -0.294%.

Turning to `CO[C@@H]1CN(C)C(=O)c2ccc(NS(C)(=O)=O)cc2OC[C@@H](C)N(C(=O)C2CCOCC2)C[C@@H]1C`, the activity (Tm shift, normalised) is -0.055%.

Turning to `CNC[C@H]1Oc2ncc(-c3ccccc3F)cc2C(=O)N([C@H](C)CO)C[C@H]1C`, the activity (Tm shift, normalised) was -0.078%.

Regarding `C[C@H]1CN([C@@H](C)CO)C(=O)c2cc(-c3ccncc3)cnc2O[C@H]1CN(C)C(=O)c1cccc(F)c1`, the activity (Tm shift, normalised) was -0.103%.

For the molecule `CN1C(=O)c2cccc3c(N)ccc(c23)C1=O`, the activity (Tm shift, normalised) was 28.3% (active).

As for `CCCOc1ccc(NC(=O)CC2C(=O)N(C)C(=S)N2Cc2ccc3c(c2)OCO3)cc1` (stereo not drawn), the activity (Tm shift, normalised) was 2.52% (active).

Regarding `CCc1cc(-c2n[nH]c(=S)n2CC(C)C)cs1`, the activity (Tm shift, normalised) is -0.833%.

`O=[N+]([O-])c1cc2ccccc2nc1-c1ccccc1`: the activity (Tm shift, normalised) was 42.3%.

With `C[C@@H]1CCCCO[C@@H](CN(C)C(=O)CCCN(C)C)[C@@H](C)CN([C@H](C)CO)C(=O)c2cc(NC(=O)CCCN(C)C)ccc2O1`, the activity (Tm shift, normalised) was -0.145%.

With `Cc1ccc(-c2ccc3c(c2)O[C@H](CN(C)C(=O)Nc2ccc(C(F)(F)F)cc2)[C@@H](C)CN([C@H](C)CO)S3(=O)=O)cc1`, the activity (Tm shift, normalised) is 0.037%.

As for `COc1ccc(S(=O)(=O)Nc2ccc3c(c2)C(=O)N([C@@H](C)CO)C[C@H](C)[C@H](CN(C)Cc2ccc(C(=O)O)cc2)OCCCC[C@@H](C)O3)cc1`, the activity (Tm shift, normalised) was 2.26% (active).

`C[C@@H]1CN([C@H](C)CO)C(=O)c2c(c3ccccc3n2C)-c2ccccc2CO[C@H]1CN(C)Cc1ccc(F)cc1`: the activity (Tm shift, normalised) was 0.453%.

Turning to `CO[C@H](CN(C)C(=O)c1ccc2c(c1)OCO2)[C@H](C)CN([C@@H](C)CO)S(=O)(=O)c1ccc(Cl)cc1`, the activity (Tm shift, normalised) is 0.025%.

Take `Cc1cc(C)c(-c2c(O)c3ccccc3n(C)c2=O)c(C)c1`: the activity (Tm shift, normalised) is -0.131%.

Turning to `COc1ccc(CNC(=O)C2CCN(S(=O)(=O)c3ccc(SC)cc3)CC2)cc1`, the activity (Tm shift, normalised) was -0.235%.

Take `O=C(NCCNc1ccc([N+](=O)[O-])cc1)c1cccc2c(Br)cccc12`: the activity (Tm shift, normalised) is 0%.

As for `COCC(=O)N1CC2(CN(C(=O)c3cccnc3)C2)c2c([nH]c3cc(OC)ccc23)[C@H]1CO`, the activity (Tm shift, normalised) was -0.173%.

With `Cc1ccc(NC(=O)C(=O)NCC2CCN(C(=O)c3cccc([N+](=O)[O-])c3)CC2)cc1`, the activity (Tm shift, normalised) is 0.238%.

For the molecule `Cc1ccc(S(=O)(=O)N(C)C)cc1NC(=O)c1ccccc1Br`, the activity (Tm shift, normalised) is -0.075%.

`COc1ccccc1C1SCCN1C(=O)c1ccc([N+](=O)[O-])cc1` (stereo not drawn): the activity (Tm shift, normalised) is 43.3% (active).

As to `CCN(Cc1ccncc1)C(=O)CCc1ccccc1`, the activity (Tm shift, normalised) was 0.094%.

As for `O=C(C[C@H]1C[C@H]2c3cc(NC(=O)Nc4ccccc4F)ccc3O[C@H]2[C@H](CO)O1)NCc1ccccn1`, the activity (Tm shift, normalised) is 0.07%.

For `CCCC(=O)Nc1ccc2c(c1)OC[C@H](C)N(CCC)C[C@@H](C)[C@@H](OC)CN(C)C2=O`, the activity (Tm shift, normalised) was 0.113%.

For `C/C=C/c1cccc(-c2nc(C(=O)NCCN3CCCCC3)cc3c2[C@@H](CCO)N([S@](=O)C(C)(C)C)C3)c1`, the activity (Tm shift, normalised) is 0.178%.

With `CCCC1(C(=O)OC)NC(c2ccco2)C2C(=O)N(C)C(=O)C21` (stereo not drawn), the activity (Tm shift, normalised) is 43.8% (active).

As to `O=C(c1cnccn1)N1CC(=O)N2[C@H](C1)[C@H](c1ccc(/C=C/c3ccccc3)cc1)[C@@H]2CO`, the activity (Tm shift, normalised) is -0.069%.

Consider `COC(=O)c1ccc(NC(=S)NN2CCOCC2)cc1`, for which the activity (Tm shift, normalised) was 43.4% (active).

Consider `C=CCc1ccc(OCC(O)CN2CCN(Cc3ccccc3)CC2)c(OC)c1` (stereo not drawn), for which the activity (Tm shift, normalised) was 43.3% (active).

On to `CC(C)NC(=O)N[C@@H]1CC[C@@H](CCNS(=O)(=O)Cc2ccccc2)O[C@@H]1CO`, for which the activity (Tm shift, normalised) is -0.299%.

With `OCCC1CN(Cc2ccccc2-c2ccco2)CCN1Cc1ccsc1` (stereo not drawn), the activity (Tm shift, normalised) is 0.318%.

For `S=C(c1ccc(-c2ccccc2)o1)N1CCCCC1`, the activity (Tm shift, normalised) is 43.4% (active).

Take `CCCN1C2CCCC1CC(NC(=O)c1cccc(OC)c1)C2` (stereo not drawn): the activity (Tm shift, normalised) is -0.224%.

With `CCN(CC(=O)Nc1ccc(Cl)c(S(=O)(=O)N(C)C)c1)Cc1nc2ccccc2c(=O)[nH]1`, the activity (Tm shift, normalised) was 0.133%.

For the molecule `C[C@@H]1CN([C@H](C)CO)C(=O)c2cc(C3=CCCC3)cnc2O[C@@H]1CN(C)C(=O)Nc1ccc(F)cc1`, the activity (Tm shift, normalised) was -0.106%.

As for `C[C@]12CCC(=O)C=C1C=CC1C2CC[C@@]2(C)C1CC[C@@]21CCC(=O)O1` (stereo partly drawn), the activity (Tm shift, normalised) was 43.7% (active).

On to `COc1ccc2c3c([nH]c2c1)[C@@H](CO)N(C(=O)Nc1ccc(F)cc1)CC31CN(S(C)(=O)=O)C1`, for which the activity (Tm shift, normalised) is -0.554%.

As to `COc1cc(NC(=O)c2ccc3c(c2)OCO3)ccc1NC(=O)c1cccs1`, the activity (Tm shift, normalised) is 1.67% (active).

Consider `Cc1ccc(C)n1NC(=O)c1ccc([N+](=O)[O-])cc1`, for which the activity (Tm shift, normalised) is 0.235%.

For the molecule `Cc1ccc(S(=O)(=O)N(C)C[C@@H]2Oc3ccc(NC(=O)c4ccncc4)cc3CC(=O)N([C@H](C)CO)C[C@H]2C)cc1`, the activity (Tm shift, normalised) is -0.013%.

On to `CC(C)C(C(=O)NCc1ccco1)N(CC1CCCO1)C(=O)CNS(=O)(=O)c1ccc(F)cc1` (stereo not drawn), for which the activity (Tm shift, normalised) is -0.278%.

For `O=C(Nc1ccccc1F)N[C@H]1C=C[C@H](CC(=O)N2CCCCC2)O[C@H]1CO`, the activity (Tm shift, normalised) was 0.391%.

As to `Cc1ccc(NC(=O)CN(C)CC(=O)Nc2cccc(F)c2)cc1[N+](=O)[O-]`, the activity (Tm shift, normalised) was 43.3% (active).

As to `COc1cc(CN(C)Cc2nc3cc(C(F)(F)F)ccc3c(=O)[nH]2)ccc1OC(F)F`, the activity (Tm shift, normalised) was -0.382%.
